Measured values reported in PubChem BioAssay (NCATS).
Records with an inconclusive call do not appear. Entries that show only a call come without a potency. The source made the active and inactive calls. Unless noted, calls follow the shape of the dose curve; as a rule, active = well fitted curve in the direction sought with a large enough effect; inconclusive = small, poorly fitted or top-dose-only effect, or another doubt; inactive = no such curve, though single readings can be large; an effect the other way counts as inactive or inconclusive.

How the values were obtained:
[1] = NCATS anti-infectives library activity on HEK293 viability as a counter-qHTS vs the C. elegans viability qHTS (AID 1745854)
Method in brief: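 Cytotoxicity counter-screen to a worm viability qHTS: CellTiter-Glo luminescence read 10 min after reagent addition. Compounds (final up to 41.7 uM, a 1:5 dilution series) incubated 24 hr at 37C with 1,500 HEK293 cells per well; digitonin control.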

[2] = target: Glutathione peroxidase 1 (Homo sapiens) (UniProt P07203); assay: Primary qHTS Assay for Inhibitors of Recombinant Selenoprotein Glutathione Peroxidase 1 (GPX1) (AID 1845191); also: nearly all actives have a fitted effect of over 65% in size
Method in brief: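 GPX1 10 nM, GR 100 nM, GSH 1 mM, NADPH 0.5 mM, CHP 0.5 mM (final). 30-min cpd preincubation, RT. Ex340/Em450 read t=0, t=15 min.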

[3] = target: Phospholipid hydroperoxide glutathione peroxidase GPX4 (Homo sapiens) (UniProt P36969); assay: Primary qHTS Assay for Inhibitors of Recombinant Selenoprotein Glutathione Peroxidase 4 (GPX4) (AID 1845192); also: nearly all actives have a fitted effect of over 65% in size; also: potency is read from the fitted curve at half-maximal effect
Method in brief: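 qHTS, GR-coupled: GPX4 200 nM + cpd 30 min RT → GSH 1 mM, NADPH 0.5 mM, GR 100 nM → CHP 0.5 mM start; fluor 340/450 at t0 and t15 min; no-enzyme wells as control.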

[4] = NCATS anti-infectives library activity on the primary C. elegans qHTS viability assay (AID 1745855; calls by dose curve)
Method in brief: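 GFP read-out by 488 nm laser cytometry at day 0, 3 and 7, gated on object perimeter, area and peak intensity, scored viability of PE254-GFP-FLuc worms exposed to compound in S medium with bacterial capsules at 21 °C.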

[5] = Viability counterscreen for antagonist of constitutive androstane receptor (CAR) against the NCATS DSHEA and TCM libraries (AID 1794837);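 also: compound exposure lasted 24 h before viability reading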
Method in brief: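 Cells: HepG2 line carrying CYP2B6 reporter and hCAR, seeded and attached 5 h. Then pin-transferred test substances plus agonist CITCO at 48 uM final; 24 h incubation; fluorogenic viability reagent, 1 h.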

[6] = Viability counterscreen for agonist of constitutive androstane receptor (CAR) against the NCATS DSHEA and TCM libraries (AID 1794838);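 also: HepG2 cells with CYP2B6 reporter and hCAR plus 0.75 µM PK11195 antagonist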
Method in brief: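 Cell health was measured as CellTiter-Fluor signal in HepG2-CYP2B6-hCAR cells treated for 24 h with substances alongside the hCAR antagonist PK11195 (0.75 uM final).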

[7] = target: Nuclear receptor subfamily 1 group I member 3 (Homo sapiens) (UniProt Q14994); assay: Primary qHTS for agonist of constitutive androstane receptor (CAR) against the NCATS DSHEA and TCM libraries (AID 1794839);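 also: HepG2 cells expressing human CAR with a CYP2B6 reporter plus PK11195 antagonist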
Method in brief: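 qHTS, agonist mode: HepG2-CYP2B6-hCAR, 2,500 cells/well, 5 h attach; cpds + PK11195 0.75 µM final; 24 h, 37 °C, 5% CO2. Readouts: CellTiter-Fluor (405/540 nm), then ONE-Glo luminescence.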

[8] = HepG2 viability counterscreen (readout 2: ATP content) against the NCATS DSHEA and TCM libraries (AID 1794840)
Method in brief: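 Same wells read twice: first fluorescence from cleaved GF-AFC substrate (25 uM final, 30 min, 37C) for live-cell protease, then CellTiter-Glo luminescence after 30 min at room temperature for ATP. HepG2 cells were exposed ~24 h to substances.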

[9] = target: Cytochrome P450 2D6 (Homo sapiens) (UniProt P10635); assay: qHTS for inhibitors of CYP2D6 against the NCATS DSHEA and TCM libraries (AID 1919972)
Method in brief: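 CYP2D6 enzyme with pro-luciferin substrate in manufacturer buffer (typically 100 mM KPO4), preincubated 15 min RT with substances (most at 19.5 nM upward); NADPH regeneration system (1x) started 30–45 min RT reaction; P450-Glo luminescence read after 30 min; quinidine as intraplate control.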

[10] = target: Cytochrome P450 2C9 (Homo sapiens) (UniProt P11712); assay: qHTS for inhibitors of CYP2C9 against the NCATS DSHEA and TCM libraries (AID 1919973); also: potency is read from the fitted curve at half-maximal effect
Method in brief: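 Each CYP isoform and its pro-luciferin substrate, at isoform-specific final concentrations, were preincubated 15 min at RT with substances. NADPH regeneration solution (1x) started a 30-45 min reaction, and P450-Glo luminescence was read.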

[11] = KB-3-1 P-gp reporter qHTS against the NCATS DSHEA and TCM libraries (AID 1919975)
Method in brief: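 KB-3-1 parental line, 1536-well qHTS: cells seeded, ~4 h attachment, pintool compound addition, ~72 h at 37C, then CellTiter-Glo, 30 min RT, luminescence. Concentration-response format.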

[12] = target: Cytochrome P450 1A2 (Homo sapiens) (UniProt P05177); assay: qHTS for inhibitors of CYPIA2 against the NCATS DSHEA and TCM libraries (AID 1919976); also: series mostly up to about 37 µM
Method in brief: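 Reaction started with 1x NADPH regeneration solution and run 30-45 min, room temperature, protected from light, after compounds sat 15 min with CYP1A2 and pro-luciferin substrate. P450-Glo detection gave luminescence; furafylline served as control.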

[13] = qHTS Counterscreen for compound interference against the NCATS DSHEA and TCM libraries (AID 1919978); conditions: firefly luciferase detection reagent interference, luminescence;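 also: compounds preincubated with 1 µM D-luciferin or buffer before detection reagent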
Method in brief: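 Compounds, titrated from 19.5 nM to 39.8 uM final, were pinned onto 1 uM D-luciferin or plain 100 mM potassium phosphate. After 15 min at room temperature, luciferin detection reagent was added for 30 min before the luminescence read.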

[14] = Dual reporter qHTS for agonist of Pregnane X Receptor (hPXR) against the NCATS DSHEA and TCM libraries: Fluorescence readout (AID 1920058)
Method in brief: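 Viability readout (CellTiter-Fluor, 405/540 nm, 1 h) from agonist-mode PXR dual reporter in hPXR-Luc HepG2 cells. Substances ~24 h, 37 °C, 5% CO2; rifampicin reference, tetraoctyl ammonium bromide cytotoxic control.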

[15] = target: Nuclear receptor subfamily 1 group I member 2 (Homo sapiens) (UniProt O75469); assay: Dual reporter qHTS for agonist of Pregnane X Receptor (hPXR) against the NCATS DSHEA and TCM libraries: Luminescence readout (AID 1920059)
Method in brief: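 hPXR-LucHepG2 cells in phenol red-free DMEM with 5% charcoal-stripped FBS, 2000 cells/well, attached 5 h, then exposed 24 h at 37C to compounds; rifampicin as positive agonist control (2.8 nM–92 uM). Luciferase luminescence read.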

[16] = target: Nuclear receptor subfamily 1 group I member 2 (Homo sapiens) (UniProt O75469); assay: Dual reporter qHTS for antagonist of Pregnane X Receptor (hPXR) against the NCATS DSHEA and TCM libraries: Luminescence Readout (AID 1920060);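 also: HepG2 cells carrying hPXR luciferase reporter stimulated with rifampicin at 2 µM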
Method in brief: (§1)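 hPXR-Luc HepG2 cells exposed 24 h at 37 C to compounds with 2 uM rifampicin in antagonist mode; luciferase luminescence measured by ONE-Glo, with CellTiter-Fluor viability read beforehand.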

[17] = Dual reporter qHTS for antagonist of Pregnane X Receptor (hPXR) against the NCATS DSHEA and TCM libraries: Fluorescence Readout (AID 1920061)
Method in brief: as §1

[18] = qHTS drug screen for cell cycle checkpoint inhibitors in PARPi-resistant BRCA-mutant ovarian cancer cell lines. (AID 1963452; calls by dose curve); conditions: PEO1/OlaR viability, CellTiter-Glo luminescence, 96 h, stronger effect = lower value
Method in brief: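 PEO1, PEO4 and PEO1/OlaR ovarian cancer cells, 600 per well, exposed 96 h at 37C to a dilution series. Viability read by CellTiter-Glo luminescence, normalized to DMSO and empty wells; activity summarized as Z-AUC.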

Sequence of Phospholipid hydroperoxide glutathione peroxidase GPX4 (Homo sapiens) (P36969 whole entry, looked up): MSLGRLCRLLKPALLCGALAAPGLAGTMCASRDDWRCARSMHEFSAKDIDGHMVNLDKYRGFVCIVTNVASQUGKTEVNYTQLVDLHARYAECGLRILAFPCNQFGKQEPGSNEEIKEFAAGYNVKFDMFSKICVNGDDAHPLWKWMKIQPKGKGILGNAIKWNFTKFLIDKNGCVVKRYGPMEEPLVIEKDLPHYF
Sequence of Glutathione peroxidase 1 (Homo sapiens) (P07203 whole entry, looked up): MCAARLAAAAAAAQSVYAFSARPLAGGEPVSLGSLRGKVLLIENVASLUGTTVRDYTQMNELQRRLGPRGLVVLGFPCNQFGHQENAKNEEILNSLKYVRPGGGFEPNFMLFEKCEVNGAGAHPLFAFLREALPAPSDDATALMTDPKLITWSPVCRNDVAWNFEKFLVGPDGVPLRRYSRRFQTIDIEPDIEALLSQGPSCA
Sequence of Nuclear receptor subfamily 1 group I member 2 (Homo sapiens) (O75469 whole entry, looked up): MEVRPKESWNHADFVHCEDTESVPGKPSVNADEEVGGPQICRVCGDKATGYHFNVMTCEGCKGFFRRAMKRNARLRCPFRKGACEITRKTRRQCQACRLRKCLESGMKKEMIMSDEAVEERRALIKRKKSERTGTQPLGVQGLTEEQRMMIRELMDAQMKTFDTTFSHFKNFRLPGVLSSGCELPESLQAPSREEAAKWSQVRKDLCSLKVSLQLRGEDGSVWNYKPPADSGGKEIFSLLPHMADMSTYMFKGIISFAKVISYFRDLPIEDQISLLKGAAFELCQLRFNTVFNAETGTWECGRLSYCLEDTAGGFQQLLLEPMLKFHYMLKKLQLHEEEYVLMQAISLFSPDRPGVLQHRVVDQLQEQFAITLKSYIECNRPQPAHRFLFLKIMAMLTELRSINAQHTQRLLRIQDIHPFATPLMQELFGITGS
Sequence of Cytochrome P450 2C9 (Homo sapiens) (P11712 whole entry, looked up, canonical isoform): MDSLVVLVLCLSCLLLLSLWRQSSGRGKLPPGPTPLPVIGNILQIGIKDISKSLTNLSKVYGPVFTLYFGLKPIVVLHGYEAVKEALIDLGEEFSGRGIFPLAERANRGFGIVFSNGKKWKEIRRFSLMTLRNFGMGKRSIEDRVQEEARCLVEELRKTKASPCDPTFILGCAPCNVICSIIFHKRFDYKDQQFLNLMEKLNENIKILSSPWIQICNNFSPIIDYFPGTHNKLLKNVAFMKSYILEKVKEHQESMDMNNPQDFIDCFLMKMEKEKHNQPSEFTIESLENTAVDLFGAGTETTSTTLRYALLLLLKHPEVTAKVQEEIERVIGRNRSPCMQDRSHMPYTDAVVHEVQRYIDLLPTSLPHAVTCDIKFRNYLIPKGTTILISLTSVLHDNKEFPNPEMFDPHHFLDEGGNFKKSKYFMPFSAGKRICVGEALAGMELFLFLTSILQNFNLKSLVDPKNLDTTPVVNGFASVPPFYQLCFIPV
Sequence of Nuclear receptor subfamily 1 group I member 3 (Homo sapiens) (Q14994 whole entry, looked up): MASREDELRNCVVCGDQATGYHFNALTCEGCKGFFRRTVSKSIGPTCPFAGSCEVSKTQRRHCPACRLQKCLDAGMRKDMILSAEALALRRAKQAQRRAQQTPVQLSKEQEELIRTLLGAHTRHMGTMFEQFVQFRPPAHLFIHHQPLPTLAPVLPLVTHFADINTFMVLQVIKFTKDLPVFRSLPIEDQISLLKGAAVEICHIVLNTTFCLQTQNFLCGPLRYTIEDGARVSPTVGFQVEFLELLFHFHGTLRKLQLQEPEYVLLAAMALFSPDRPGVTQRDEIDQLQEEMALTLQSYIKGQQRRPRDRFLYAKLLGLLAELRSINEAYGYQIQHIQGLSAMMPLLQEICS
Sequence of Cytochrome P450 1A2 (Homo sapiens) (P05177 whole entry, looked up): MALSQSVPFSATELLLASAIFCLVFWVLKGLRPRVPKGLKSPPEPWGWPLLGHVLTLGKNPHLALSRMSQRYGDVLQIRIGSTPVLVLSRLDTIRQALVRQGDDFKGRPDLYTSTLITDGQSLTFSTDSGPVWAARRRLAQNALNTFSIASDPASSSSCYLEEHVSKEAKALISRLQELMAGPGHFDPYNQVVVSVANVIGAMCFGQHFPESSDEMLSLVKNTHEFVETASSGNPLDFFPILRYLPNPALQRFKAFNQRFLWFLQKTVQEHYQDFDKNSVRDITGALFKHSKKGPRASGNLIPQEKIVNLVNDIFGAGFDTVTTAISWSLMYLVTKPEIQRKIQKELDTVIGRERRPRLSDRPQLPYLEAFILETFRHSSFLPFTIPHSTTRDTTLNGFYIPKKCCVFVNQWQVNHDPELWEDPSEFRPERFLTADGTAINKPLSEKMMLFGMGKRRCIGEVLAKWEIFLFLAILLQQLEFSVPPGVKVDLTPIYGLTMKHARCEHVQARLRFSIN
Sequence of Cytochrome P450 2D6 (Homo sapiens) (P10635 whole entry, looked up): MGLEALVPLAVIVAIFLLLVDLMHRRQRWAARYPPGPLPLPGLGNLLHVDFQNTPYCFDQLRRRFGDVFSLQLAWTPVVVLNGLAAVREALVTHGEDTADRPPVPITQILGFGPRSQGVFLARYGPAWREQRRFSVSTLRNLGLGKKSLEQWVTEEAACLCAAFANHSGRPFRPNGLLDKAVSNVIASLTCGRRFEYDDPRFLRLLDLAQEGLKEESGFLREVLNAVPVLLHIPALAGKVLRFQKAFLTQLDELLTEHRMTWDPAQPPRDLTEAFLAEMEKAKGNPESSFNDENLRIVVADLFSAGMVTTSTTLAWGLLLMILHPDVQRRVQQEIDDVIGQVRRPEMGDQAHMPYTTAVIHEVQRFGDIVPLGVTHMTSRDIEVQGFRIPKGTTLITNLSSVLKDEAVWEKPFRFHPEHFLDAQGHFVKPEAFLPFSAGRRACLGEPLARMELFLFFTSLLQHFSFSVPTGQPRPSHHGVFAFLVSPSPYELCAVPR

**Q.** With O=C1O[C@H]2[C@H](OC(O)[C@@H]2O)[C@@H]1O (some centres undefined) as the compound, how does the Potency [1] read?
**A.** inactive

**Q.** And the Potency [2]?
**A.** inactive

**Q.** What about the Potency [3] of the same compound?
**A.** inactive

**Q.** With O=c1ccn2c(n1)O[C@H]1[C@H](O)[C@@H](CO)O[C@H]12 as the compound, how does the Potency [1] read?
**A.** inactive

**Q.** And the Potency [4]?
**A.** inactive

**Q.** For CC(C)C[C@H](NC(=O)[C@H]1O[C@@H]1C(=O)O)C(=O)NCCCCN=C(N)N, which Potency [1] is on record?
**A.** inactive

**Q.** And the Potency [2]?
**A.** inactive

**Q.** With O=C(/C=C/c1ccc(O)c2c1[C@H](C(=O)O)[C@@H](c1ccc(O)c(O)c1)O2)O[C@H](Cc1ccc(O)c(O)c1)C(=O)O as the compound, how does the Potency [1] read?
**A.** inactive

**Q.** And the outcome [5]?
**A.** inactive

**Q.** And the outcome [6]?
**A.** inactive

**Q.** What about the Potency [7] of the same compound?
**A.** inactive

**Q.** And the outcome [8]?
**A.** inactive

**Q.** What about the Potency [9] of the same compound?
**A.** inactive

**Q.** What about the Potency [10] of the same compound?
**A.** 14.1 µM (active)

**Q.** And the outcome [11]?
**A.** inactive

**Q.** What about the Potency [12] of the same compound?
**A.** inactive

**Q.** What about the max response [13] of the same compound?
**A.** -1.18% (inactive)

**Q.** And the outcome [14]?
**A.** inactive

**Q.** What about the Potency [15] of the same compound?
**A.** inactive

**Q.** And the outcome [16]?
**A.** inactive

**Q.** What about the outcome [17] of the same compound?
**A.** inactive

**Q.** Which Potency [1] does the source give for O=C1CCC[C@@H]2[C@@H]3CCC[N@+]4([O-])CCC[C@H](CN12)[C@H]34 here?
**A.** inactive

**Q.** And the Potency [2]?
**A.** inactive

**Q.** And the Potency [3]?
**A.** inactive

**Q.** What about the Z-AUC [18] of the same compound?
**A.** 1.48 (inactive)

**Q.** And the Z-AUC ([18]; measured here: PEO1 parental Z-AUC)?
**A.** 0.635

**Q.** What about the Z-AUC ([18]; measured here: PEO4 Z-AUC) of the same compound?
**A.** 0.881

**Q.** What does the source list for CC(C)CN(C[C@@H](O)[C@H](Cc1ccccc1)NC(=O)[C@@H](NC(=O)CNCc1cccc(F)c1)C(C)(C)C)S(=O)(=O)c1cccc(N)c1?
**A.** Potency [1]: inactive; Potency [4]: inactive

**Q.** With CCCCCCCCCCCCCCCCOc1nc2ccc(C)cc2c(=O)o1 as the compound, how does the Potency [1] read?
**A.** inactive

**Q.** And the Potency [2]?
**A.** inactive

**Q.** Which Potency [1] does the source give for COC[C@H]1C[C@@H](c2ncc(-c3ccc4c(c3)COc3cc5c(ccc6[nH]c([C@@H]7CC[C@H](C)N7C(=O)[C@@H](NC(=O)OC)C(C)C)nc65)cc3-4)[nH]2)N(C(=O)[C@H](NC(=O)OC)c2ccccc2)C1 here?
**A.** inactive

**Q.** What about the Potency [2] of the same compound?
**A.** inactive

**Q.** With COc1ccc2c(O[C@H]3CC4C(=O)N(C)CCCC/C=C\[C@@H]5C[C@@]5(C(=O)NS(=O)(=O)C5CC5)NC(=O)[C@@H]4C3)cc(-c3nc(C(C)C)cs3)nc2c1C (some centres undefined) as the compound, how does the Potency [1] read?
**A.** inactive

**Q.** What about the Potency [2] of the same compound?
**A.** inactive

**Q.** What about the Potency [3] of the same compound?
**A.** 2 µM (active)

**Q.** What does the source list for CC1(C)CC[C@]2(C(=O)O)CC[C@]3(C)C(=CC[C@@H]4[C@@]5(C)CC[C@H](O)C(C)(C)[C@@H]5CC[C@]43C)[C@@H]2C1?
**A.** Potency [1]: inactive; Potency [4]: inactive; Potency [2]: inactive
